The source of these data is PubChem BioAssay (EPA / NIEHS).

“And” between values parts separate entries of the source, which are not always exact repeats. Identical values can stand only once. Some compounds were tested as several samples or in several runs, with calls that do not always agree. The source made the active and inactive calls. Rule for the calls: active = hit-call score of the fitted dose curve at least 0.9, where 1 is the maximum; inactive = score below 0.9.

A short description of test [1]: ATG_M_06_CIS: Attagene CIS-FACTORIAL HepG2 Assay for M06 Transcription Factor (Internal Marker) (AID 2282950). The note with it: HepG2 Attagene CIS-FACTORIAL M06 internal marker reporter; actives raise or lower the signal. The essentials:
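Serves as a background control readout. Transfected HepG2 exposed to compounds for 24 h, then reporter transcripts quantified by fluorescent RT-PCR and capillary electrophoresis. Both directions fitted against DMSO baseline.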

For test [2], the target named is Hypoxia-inducible factor 1-alpha (Homo sapiens) (UniProt Q16665). As to the kind of experiment: ATG_HIF1a_CIS: Attagene CIS-FACTORIAL HepG2 Assay for human Hypoxia Inducible Factor 1 (HIF1A) (AID 2282951). The note with it: HepG2 Attagene cis-factorial HIF1a reporter transcription; actives raise or lower the signal. In outline: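 Fluorescence intensity of capillary-separated, 6-FAM-labelled reporter amplicons gives mRNA induction in HepG2 cells carrying transfected cis-promoter reporter units; cells exposed 24 h, responses fitted up or down from DMSO.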
Chain of Hypoxia-inducible factor 1-alpha (Homo sapiens) (Q16665 whole entry, looked up): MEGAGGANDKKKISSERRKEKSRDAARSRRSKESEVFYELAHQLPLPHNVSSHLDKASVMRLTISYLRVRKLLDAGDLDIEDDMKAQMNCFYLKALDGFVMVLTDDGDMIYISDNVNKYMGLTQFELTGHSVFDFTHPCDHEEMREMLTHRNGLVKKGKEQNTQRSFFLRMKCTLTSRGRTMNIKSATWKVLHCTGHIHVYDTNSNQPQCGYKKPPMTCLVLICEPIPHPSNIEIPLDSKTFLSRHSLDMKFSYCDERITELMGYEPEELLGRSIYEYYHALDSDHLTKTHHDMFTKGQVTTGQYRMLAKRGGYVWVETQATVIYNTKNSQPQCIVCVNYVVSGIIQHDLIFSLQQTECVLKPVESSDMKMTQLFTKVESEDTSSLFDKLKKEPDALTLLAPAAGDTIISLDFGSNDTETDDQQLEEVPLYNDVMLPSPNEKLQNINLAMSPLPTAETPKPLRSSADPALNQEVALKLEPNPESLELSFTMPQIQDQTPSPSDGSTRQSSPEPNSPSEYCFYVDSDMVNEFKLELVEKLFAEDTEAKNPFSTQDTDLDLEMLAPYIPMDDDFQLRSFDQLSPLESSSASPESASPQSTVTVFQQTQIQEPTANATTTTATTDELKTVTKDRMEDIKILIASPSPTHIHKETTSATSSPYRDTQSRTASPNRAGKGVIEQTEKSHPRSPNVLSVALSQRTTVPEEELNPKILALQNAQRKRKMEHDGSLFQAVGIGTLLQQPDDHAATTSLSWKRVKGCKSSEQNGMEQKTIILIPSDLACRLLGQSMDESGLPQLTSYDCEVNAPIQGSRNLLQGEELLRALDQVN

Test [3] deals with Hepatocyte nuclear factor 6 (Homo sapiens) (UniProt Q9UBC0). Put plainly: ATG_HNF6_CIS: Attagene CIS-FACTORIAL HepG2 Assay for human Hepatocyte Nuclear Factor 6 (HNF6) (AID 2282952). Particulars: HepG2 Attagene cis-factorial HNF6 reporter transcription; actives raise or lower the signal. In outline:
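HepG2 cells transiently transfected with cis-element-driven multiplexed reporter units measuring endogenous transcription factor activity. After 24 h exposure, reporter mRNA quantified by RT-PCR, FAM-labelled fragments and capillary electrophoresis; bidirectional fitting versus DMSO.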

For test [4], the target named is Heat shock factor protein 1 (Homo sapiens) (UniProt Q00613). Put plainly: ATG_HSE_CIS: Attagene CIS-FACTORIAL HepG2 Assay for human Heat Shock Transcription Factor 1 (HSE) (AID 2282953). Particulars: HepG2 HSE cis-reporter, Attagene RNA transcription; actives raise or lower the signal. The essentials: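 Endogenous transcription factor activity in transiently transfected HepG2, read as reporter mRNA by RT-PCR with fluorescent capillary electrophoresis after 24 h. Gain or loss of signal fitted versus DMSO baseline.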
Chain of Heat shock factor protein 1 (Homo sapiens) (Q00613 whole entry, looked up): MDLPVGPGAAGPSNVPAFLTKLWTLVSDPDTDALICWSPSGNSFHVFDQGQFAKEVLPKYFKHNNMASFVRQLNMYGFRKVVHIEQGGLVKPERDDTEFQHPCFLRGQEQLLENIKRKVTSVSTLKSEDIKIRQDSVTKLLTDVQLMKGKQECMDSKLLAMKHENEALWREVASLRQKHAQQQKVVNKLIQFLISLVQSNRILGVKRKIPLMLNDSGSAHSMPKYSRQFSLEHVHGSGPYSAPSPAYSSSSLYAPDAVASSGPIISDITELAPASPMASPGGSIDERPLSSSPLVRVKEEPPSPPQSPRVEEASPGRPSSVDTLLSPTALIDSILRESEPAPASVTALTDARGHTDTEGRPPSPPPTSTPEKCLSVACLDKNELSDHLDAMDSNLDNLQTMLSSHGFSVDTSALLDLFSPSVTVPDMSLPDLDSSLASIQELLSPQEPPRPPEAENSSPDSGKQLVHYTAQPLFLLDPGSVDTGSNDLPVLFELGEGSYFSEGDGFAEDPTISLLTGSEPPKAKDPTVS

Test [5] is described as follows: ATG_MRE_CIS: Attagene CIS-FACTORIAL HepG2 Assay for human Metal Responsive Element (MRE) (AID 2282954). Particulars: HepG2 MRE cis-reporter transcription, Attagene multiplex; actives raise or lower the signal. The essentials: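 HepG2 cells transiently transfected with cis-element-driven reporter units; mRNA measured 24 h after dosing. Reporter transcripts quantified by RT-PCR, FAM labelling, HpaI digestion and capillary electrophoresis; bidirectional fit versus DMSO.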

Test [6] is described as follows: ATG_PBREM_CIS: Attagene CIS-FACTORIAL HepG2 Assay for human Phenobarbital-responsive Enhancer Module (PBREM) (AID 2282955). The note with it: HepG2 PBREM cis-reporter, Attagene multiplexed transcription; actives raise or lower the signal. In outline:
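Cells were transfected with cis-element reporter units and treated for 24 h, after which RNA was extracted and reporter transcripts measured by RT-PCR and capillary electrophoresis.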

Test [7] has as its target Paired box protein Pax-6 (Homo sapiens) (UniProt P26367). Put plainly: ATG_Pax6_CIS: Attagene CIS-FACTORIAL HepG2 Assay for human Paired Box 6 (PAX6) (AID 2282956). The note with it: HepG2 CIS-FACTORIAL PAX6 reporter transcription, RNA readout; actives raise or lower the signal. In outline: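 Transient MRTU transfection of HepG2 → compound exposure 24 h → TriZol RNA, oligo(dT) RT → PCR, 6-FAM primer extension, HpaI cut → capillary electrophoresis; activity fitted both directions against DMSO.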

The nature of test [8]: ATG_PXRE_CIS: Attagene CIS-FACTORIAL HepG2 Assay for human Pregnane X Receptor Element (PXRE) (AID 2282957). The note with it: HepG2 Attagene CIS-FACTORIAL PXRE reporter, mRNA; actives raise or lower the signal. In outline: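 HepG2 cells transiently transfected with cis-element-driven multiplexed reporter units; after 24 h chemical exposure, reporter mRNA measured by RT-PCR, 6-FAM labelling, HpaI digestion and capillary electrophoresis. Bidirectional fitting relative to DMSO.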

The nature of test [9]: ATG_PPRE_CIS: Attagene CIS-FACTORIAL HepG2 Assay for human Peroxisome Proliferator-activated Response Element (PPRE) (AID 2282958). Particulars: HepG2 PPRE cis-element reporter, Attagene transcription factor profiling; actives raise or lower the signal. In outline:
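In this cell-based multiplex, a PPRE cis element drives a reporter sequence in transiently transfected HepG2 cells. Following 24 h treatment, labeled cDNA amplicons are sized and quantified by capillary electrophoresis, with DMSO defining baseline.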

Test [10] can be described thus: ATG_RORE_CIS: Attagene CIS-FACTORIAL HepG2 Assay for human RAR-related Orphan Receptor Element (RORE) (AID 2282959). Particulars: HepG2 Attagene cis-factorial RORE reporter, mRNA; actives raise or lower the signal. The essentials: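 Endogenous factor activity at a cis response element is read as reporter transcript levels in HepG2 cells, 24 h post-dose. Transcripts are quantified by RT-PCR with capillary electrophoresis, and data fitted in both directions against DMSO.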

Chain of Hepatocyte nuclear factor 6 (Homo sapiens) (Q9UBC0 whole entry, looked up, the tested form may be a part): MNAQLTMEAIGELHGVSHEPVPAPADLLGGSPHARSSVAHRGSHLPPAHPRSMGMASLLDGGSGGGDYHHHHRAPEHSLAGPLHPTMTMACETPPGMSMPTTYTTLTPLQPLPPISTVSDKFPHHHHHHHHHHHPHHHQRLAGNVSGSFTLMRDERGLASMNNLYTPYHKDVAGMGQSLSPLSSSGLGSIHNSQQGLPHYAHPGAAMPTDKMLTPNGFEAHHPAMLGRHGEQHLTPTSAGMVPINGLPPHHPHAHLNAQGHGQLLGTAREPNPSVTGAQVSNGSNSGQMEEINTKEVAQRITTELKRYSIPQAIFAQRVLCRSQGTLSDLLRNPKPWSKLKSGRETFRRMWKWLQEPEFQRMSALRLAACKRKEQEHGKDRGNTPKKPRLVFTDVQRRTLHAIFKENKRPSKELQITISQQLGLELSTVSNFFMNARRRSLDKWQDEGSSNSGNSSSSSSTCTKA
Chain of Paired box protein Pax-6 (Homo sapiens) (P26367 whole entry, looked up): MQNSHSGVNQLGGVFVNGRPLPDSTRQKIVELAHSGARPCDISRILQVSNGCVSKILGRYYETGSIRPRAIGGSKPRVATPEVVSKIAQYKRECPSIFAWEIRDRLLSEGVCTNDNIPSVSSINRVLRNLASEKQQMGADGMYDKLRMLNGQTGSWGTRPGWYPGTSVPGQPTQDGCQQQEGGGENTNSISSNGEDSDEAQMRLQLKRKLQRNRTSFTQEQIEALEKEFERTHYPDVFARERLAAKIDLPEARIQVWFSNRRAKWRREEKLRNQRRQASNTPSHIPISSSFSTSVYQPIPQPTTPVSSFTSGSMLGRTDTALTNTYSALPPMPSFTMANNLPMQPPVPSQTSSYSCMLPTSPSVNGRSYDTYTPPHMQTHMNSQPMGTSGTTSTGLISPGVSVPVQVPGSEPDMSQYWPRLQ

As for `COc1ccc(C=O)cc1`, the molecule was called inactive in [1], in [2], in test [3], in test [4], in [5] and in test [6]. For the same molecule, the call in test [7], in test [8], in [9] and in test [10] was inactive.
The term AC50 denotes the midpoint of the concentration-response curve, whichever way the signal moves. As for `O=C(O)C(F)(F)C(F)(F)C(F)(F)C(F)(F)C(F)(F)C(F)(F)C(F)(F)C(F)(F)C(F)(F)C(F)(F)F`, the concentration at half-maximal activity (AC50) was 76.2 µM (active) in test [1]; 23.2 µM (active) in test [2]; 23.2 µM (active) and 15.5 µM (active) in test [5]; 70.8 µM (active) in test [6]; 30.8 µM (active) in test [7]; 62 µM (active) in [8]. For the same molecule, the AC50 in test [10] is 24.2 µM (active). Further, the molecule was classed as inactive in test [1], in test [2], in [3], in [6], in [7] and in test [8]. The molecule was called inactive in test [10].
Turning to `CC(Br)C(=O)O` (stereo unspecified), the outcome in test [1], in test [2], in test [3], in test [4], in test [5] and in test [6] was inactive. Besides, the result in [7], in test [8] and in test [10] was inactive.
Take `CC(C)OC(=O)Nc1ccccc1`: the result in [1], in test [2], in [3], in [4], in test [5] and in test [6] was inactive. Also, the molecule was called inactive in test [7] and in test [10].
In the case of `O=S(=O)(c1ccc(Cl)cc1)c1ccc(Cl)cc1`, the result in [1], in test [2], in [3], in [4], in test [6] and in test [7] was inactive. In addition, the outcome in test [9] and in test [10] was inactive. Moreover, the AC50 was 101 µM (active) in test [5] and 4.46 µM (active) in [8].
Turning to `CC(=O)C(Cl)C(=O)N(C)C` (stereo unspecified), the call in test [1], in test [2], in [3], in [4], in test [6] and in test [7] was inactive. Moreover, the call in test [8] and in test [10] was inactive. In test [5], the AC50 was 100 µM (active).
Turning to `C[C@@H]1C[C@@H]([C@H](O)CC2CC(=O)NC(=O)C2)C(=O)[C@@H](C)C1`, the molecule was classed as inactive in test [1], in test [2], in [3], in [4], in [5] and in [7]. Further, the call in [9] and in [10] was inactive. Besides, the AC50 in test [2] is 119 nM (active) and 22.9 µM (active); in test [4], 2.68 µM (active) and 1.53 µM (active); in [9], 27.5 µM (active).
Regarding `C[C@H]1CCCC(=O)CCC/C=C/c2cc(O)cc(O)c2C(=O)O1`, the molecule was called inactive in test [1], in test [2], in test [3], in test [7], in [9] and in [10]. In addition, the AC50 was 23.7 µM (active) in test [4], 33.1 µM (active) in test [5], 5.35 µM (active) in [6] and 0.665 µM (active) in [8].
Turning to `CCOC(=O)/C=C(C)/C=C/C[C@@H](C)CCCC(C)C`, the call in test [1], in test [7] and in test [9] was inactive. In addition, the AC50 in [2] was 24.4 µM (active); in test [3], 176 µM (active); in [4] it was 62.9 µM (active); in test [5] it was 174 µM (active); in test [6], 182 µM (active); in test [8], 2.55 µM (active).
`O=C1C2(Cl)C3(Cl)C4(Cl)C(Cl)(Cl)C5(Cl)C3(Cl)C1(Cl)C5(Cl)C24Cl` (stereo unspecified): the outcome in test [1], in test [2], in [3], in test [5], in [6] and in test [7] was inactive. In addition, the molecule was classed as inactive in test [9] and in test [10]. In addition, the AC50 in test [3] is 11.1 µM (active); in test [5] it was 3.57 µM (active) and 16.2 µM (active); in test [6] it was 16 µM (active); in test [7] it was 15.7 µM (active); in test [9] it was 14 µM (active).
For the molecule `CCCCOCCOC(C)=O`, the molecule was called inactive in [1], in test [2], in test [3], in test [4], in test [5] and in test [6]. The molecule was classed as inactive in test [7], in test [8], in [9] and in [10].
On to `COc1ccccc1OC`, for which the molecule was classed as inactive in [1], in test [2], in test [3], in test [4], in test [5] and in test [6]. Besides, the result in [7], in test [8], in [9] and in test [10] was inactive.
For `CC(=O)c1cc(C(C)(C)C)cc2c1CCC2(C)C`, the call in test [1], in [2], in test [3], in test [6] and in test [10] was inactive. Besides, the AC50 in test [4] is 64.4 µM (active); in test [5], 70.4 µM (active); in [7] it was 26.9 µM (active); in [8], 5.72 µM (active); in test [9], 29.4 µM (active).
`CC(C)CCCCCCOC(=O)c1ccccc1C(=O)OCCCCCCC(C)C`: the outcome in [1], in [2], in [3], in test [4], in test [6] and in test [7] was inactive.
On to `O=C(O)C(F)(F)C(F)(F)C(F)(F)C(F)(F)C(F)(F)C(F)(F)F`, for which the call in [1], in test [2], in test [3], in test [5], in test [6] and in test [7] was inactive. In addition, the outcome in [8] and in [10] was inactive. Further, the AC50 in test [8] is 40.2 µM (active).
For `CCOP(=O)(CN(CCO)CCO)OCC`, the molecule was classed as inactive in [1], in test [2], in test [3], in test [4], in test [7] and in test [8]. The result in test [9] and in test [10] was inactive.
In the case of `Nc1ccc(Cl)cc1C(=O)c1ccccc1`, the molecule was called inactive in test [1], in test [2], in [3] and in test [4]. Further, the results for the AC50 in [7], in test [8] and in [10] were 29.6 µM (active), 6.6 µM (active) and 15 µM (active), respectively.
Take `O=[N+]([O-])c1c(Cl)c(Cl)cc(Cl)c1Cl`: the molecule was called inactive in [1], in test [2], in test [3], in test [4], in test [5] and in test [7]. For the same molecule, the molecule was called inactive in [9] and in test [10]. The half-maximal activity concentration (AC50) in test [8] is 18.2 µM (active).
In the case of `CCC(=O)C(CC(C)N(C)C)(c1ccccc1)c1ccccc1` (stereo unspecified), the molecule was classed as inactive in [1], in test [2], in test [3], in test [4], in [6] and in test [7]. In addition, the call in test [9] and in [10] was inactive. The AC50 in [8] was 18.6 µM (active).
`OCc1ccco1`: the call in [1], in test [2], in test [3], in test [5], in [6] and in [7] was inactive. In addition, the result in test [9] and in test [10] was inactive. The AC50 in test [8] is 39.7 µM (active).
For the molecule `CC(C#N)CCC#N` (stereo unspecified), the molecule was classed as inactive in test [1], in test [2], in [3], in test [4], in test [5] and in test [7]. Also, the call in [8], in test [9] and in test [10] was inactive.
For `O=C(O)C(Cl)(Cl)Cl`, the molecule was called inactive in test [1], in [2], in test [3], in test [5], in [6] and in test [7]. Moreover, the molecule was called inactive in test [8], in test [9] and in [10]. Also, the AC50 in [8] is 71.7 µM (active).
For `C[C@@H](Oc1ccc(Cl)cc1Cl)C(=O)O`, the molecule was classed as inactive in [1], in [2], in test [3], in [4], in test [7] and in test [8]. Further, the molecule was classed as inactive in test [10].
